Laboratory results: PubChem BioAssay (Tox21)
Unmarked numbers belong to inactive results. Inconclusive results are not listed. Entries that show only a call come without a potency. Active and inactive are the calls of the source. Calls come from the whole dose curve.

Key:
[1] = molecular target: Acetylcholinesterase (Homo sapiens) (UniProt P22303); test: Acetylcholinesterase (AChE) small molecule antagonists: enzyme-based qHTS assay (AID 1347397); conditions: Potency: AChE enzyme activity inhibition; outcome: AChE enzyme activity inhibition; note: nearly all actives have a fitted effect of over 55% in size
Method in brief: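 Human recombinant acetylcholinesterase; substrate acetylthiocholine; thiocholine quantified with DTNB (colorimetric). Compound preincubation 30 min RT; reaction 10 min RT.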

[2] = molecular target: Acetylcholinesterase (Homo sapiens) (UniProt P22303); test: Acetylcholinesterase (AChE) small molecule antagonists: fluorescence cell-based qHTS assay (AID 1347398); conditions: Potency: AChE activity; outcome: AChE activity; note: nearly all actives have a fitted effect of over 50% in size; note: potency is the fitted concentration of half-maximal effect
Method in brief: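 Thiocholine generated from acetylthiocholine by SH-SY5Y cell AChE is detected with Thiolite Green (Ex/Em 490/520 nm) after 40 min at room temperature, following 30 min compound pretreatment at 37 C.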

[3] = molecular target: Acetylcholinesterase (Homo sapiens) (UniProt P22303); test: Acetylcholinesterase (AChE) small molecule antagonists: enzyme-based qHTS assay with human liver microsomes (AID 1347399); conditions: Potency: qHTS inhibition; outcome: qHTS inhibition; note: nearly all actives have a fitted effect of over 60% in size
Method in brief: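 Recombinant human AChE (50 mU/mL in the enzyme mix) and human liver microsomes (0.25 mg/mL final) were preincubated with compound and NADPH (0.25 mg/mL final) for 30 min at 37 C. Acetylthiocholine/DTNB was then added; thiocholine was read colorimetrically after 10 min at room temperature.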

Sequence of Acetylcholinesterase (Homo sapiens) (P22303 whole entry, looked up): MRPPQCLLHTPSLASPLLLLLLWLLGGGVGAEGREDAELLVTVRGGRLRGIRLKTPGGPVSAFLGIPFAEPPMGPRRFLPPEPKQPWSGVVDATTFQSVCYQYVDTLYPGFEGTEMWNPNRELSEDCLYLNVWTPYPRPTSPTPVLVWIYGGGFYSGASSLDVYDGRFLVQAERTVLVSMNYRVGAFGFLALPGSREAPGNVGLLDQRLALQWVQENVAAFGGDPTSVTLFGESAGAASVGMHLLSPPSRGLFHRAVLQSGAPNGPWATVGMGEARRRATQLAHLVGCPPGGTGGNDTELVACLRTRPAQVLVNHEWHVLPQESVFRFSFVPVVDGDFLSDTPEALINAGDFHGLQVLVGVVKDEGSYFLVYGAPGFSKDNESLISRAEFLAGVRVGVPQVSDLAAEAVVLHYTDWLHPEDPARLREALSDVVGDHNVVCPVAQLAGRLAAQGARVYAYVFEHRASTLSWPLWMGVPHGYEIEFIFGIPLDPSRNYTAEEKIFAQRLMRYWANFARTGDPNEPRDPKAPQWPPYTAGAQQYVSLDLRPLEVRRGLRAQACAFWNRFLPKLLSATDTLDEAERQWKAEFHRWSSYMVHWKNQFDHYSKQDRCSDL

Compound: CCC(CC)CO
- Potency [1]: inactive
- Potency [2]: inactive
- Potency [3]: inactive

Compound: COC(=O)c1cccc(Cl)c1
- Potency [1]: inactive
- Potency [2]: inactive
- Potency [3]: inactive

Compound: C=CC(C)(O)CCCC(C)CCCC(C)CCCC(C)C (configuration not stated)
- Potency [1]: inactive
- Potency [2]: inactive
- Potency [3]: inactive

Compound: CCCCCCCC/C=C\CCCCCCCCO
- Potency [1]: inactive
- Potency [2]: inactive
- Potency [3]: inactive

Compound: OCC(CO)n1cnc(-c2ccc(F)cc2)c1-c1ccnc(Oc2ccccc2)n1
- Potency [1]: inactive
- Potency [2]: inactive
- Potency [3]: inactive

Compound: Cc1cccc(O)c1N
- Potency [1]: inactive
- Potency [2]: inactive
- Potency [3]: inactive

Compound: Cc1cc2c(cc1C(F)(F)F)N(C(=O)Nc1ccc(Oc3cccnc3C)nc1)CC2
- Potency [1]: inactive
- Potency [2]: inactive
- Potency [3]: inactive

Compound: Cc1nc2n(c(=O)c1CCN1CCC(c3noc4cc(F)ccc34)CC1)CCC[C@H]2O
- activity change, negative = inhibition [1]: -5.56% [at 23.6 µM]
- activity change, negative = inhibition [2]: -17.1% [at 23.8 µM]
- activity change, negative = inhibition [3]: -2.77% [at 23.6 µM]

Compound: O=C1Nc2ccc(Cl)cc2[C@@](C#CC2CC2)(C(F)(F)F)O1
- Potency [1]: inactive
- Potency [2]: inactive
- Potency [3]: inactive

Compound: COC(=O)C1=C(C)NC(C)=C(C(=O)O[C@@H]2CCCN(Cc3ccccc3)C2)[C@@H]1c1cccc([N+](=O)[O-])c1
- Potency [1]: inactive
- Potency [2]: inactive
- Potency [3]: inactive

Compound: CC(C)=CCCC(C)CCOC(=O)C(C)C (configuration not stated)
- Potency [1]: inactive
- Potency [2]: inactive
- Potency [3]: inactive

Compound: CCCCCCCC/C=C\CCCCCCCC(=O)N(CCO)CCO
- Potency [1]: inactive
- Potency [2]: 19.9 µM (active)
- Potency [3]: inactive

Compound: O=[N+]([O-])c1cc(Cl)c(Cl)c(Cl)c1Cl
- Potency [1]: inactive
- Potency [2]: inactive
- Potency [3]: inactive

Compound: O=C(O)C1(C(=O)Nc2ccc(Cl)cc2Cl)CC1
- Potency [1]: inactive
- Potency [2]: inactive
- Potency [3]: inactive

Compound: CC(=O)Oc1ccc(C(c2ccc(OC(C)=O)cc2)c2ccccn2)cc1
- Potency [1]: inactive
- Potency [2]: inactive
- Potency [3]: inactive

Compound: O=S(=O)(c1ccccc1)c1ccc(Cl)cc1
- Potency [1]: inactive
- Potency [2]: inactive
- Potency [3]: inactive

Compound: Nc1ccc(NC(=O)c2ccc(N)cc2)cc1
- Potency [1]: inactive
- Potency [2]: inactive
- Potency [3]: inactive

Compound: COC(=O)C(C)=O
- Potency [1]: inactive
- Potency [2]: inactive
- Potency [3]: inactive

Compound: CCNS(=O)(=O)c1ccc(C)cc1
- Potency [1]: inactive
- Potency [2]: inactive
- Potency [3]: inactive
